This note sets out measurements from PubChem BioAssay (NCATS).

The nature of test [1]: qHTS of pediatric cancer cell lines to identify multiple opportunities for drug repurposing: Primary screen for SK-N-SH cells (AID 1347098). Further: nearly all actives have a fitted effect of over 65% in size. Further: potency means the concentration at half of the fitted maximal effect. In outline: (§1)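 Cells (500-1,000/well) rested 5 h, then received compounds for 48 h; metabolically active cells were measured by CellTiter-Glo luminescence. Final concentrations spanned up to 46 µM (MIPE, 11-point) or 0.59 nM-46 µM (NPC, 8-point) in primary screens, 11-point in follow-ups.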
Background: Quantitative high-throughput screening tests each substance at several concentrations.

A short description of test [2]: qHTS of pediatric cancer cell lines to identify multiple opportunities for drug repurposing: Primary screen for NB1643 cells (AID 1347099). Further: nearly all actives have a fitted effect of over 50% in size. Further: potency means the concentration at half of the fitted maximal effect. The method in brief:
(§2)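 Following a 5-hour attachment period, cells at 500-1,000/well received compounds and were cultured for 48 hours. CellTiter-Glo was added and luminescence read to estimate viable, metabolically active cells.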

The nature of test [3]: qHTS of pediatric cancer cell lines to identify multiple opportunities for drug repurposing: Primary screen for LAN-5 cells (AID 1347100). Further: potency means the concentration at half of the fitted maximal effect. In outline: as §1
A short description of test [4]: qHTS of pediatric cancer cell lines to identify multiple opportunities for drug repurposing: Primary screen for BT-12 cells (AID 1347101). Further: nearly all actives have a fitted effect of over 25% in size. In outline:
as §1

Test [5] in a line: qHTS of pediatric cancer cell lines to identify multiple opportunities for drug repurposing: Primary screen for Rh18 cells (AID 1347102). Further: nearly all actives have a fitted effect of over 65% in size. The method in brief:
as §1

Test [6] is described as follows: qHTS of pediatric cancer cell lines to identify multiple opportunities for drug repurposing: Primary screen for RD cells (AID 1347104). Further: nearly all actives have a fitted effect of over 55% in size. Further: potency means the concentration at half of the fitted maximal effect. In outline:
as §2

A short description of test [7]: qHTS of pediatric cancer cell lines to identify multiple opportunities for drug repurposing: Primary screen for MG 63 (6-TG R) cells (AID 1347105). Further: nearly all actives have a fitted effect of over 50% in size. Further: potency means the concentration at half of the fitted maximal effect. The method in brief: as §2
Test [8] in a line: qHTS of pediatric cancer cell lines to identify multiple opportunities for drug repurposing: Primary screen for control Hh wild type fibroblast cells (AID 1347106).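 Further: series mostly up to about 46 µM; a drop in luminescence marks cytotoxicity and a rise apparent proliferation; nearly all actives have a fitted effect of over 55% in size.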 The method in brief:
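Cells (500-1,000/well) in growth media were settled 5 h at 37 degrees C, then given compounds for 48 h. Viability was read as CellTiter-Glo luminescence. Primary runs used MIPE at 11 points (0.78 nM-46 µM) and NPC at 8 points (0.59 nM-46 µM); follow-ups used 11 points.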

The nature of test [9]: qHTS of pediatric cancer cell lines to identify multiple opportunities for drug repurposing: Primary screen for Rh30 cells (AID 1347107). Further: series mostly up to about 46 µM; nearly all actives have a fitted effect of over 75% in size. The method in brief: as §1
Test [10] in a line: qHTS of pediatric cancer cell lines to identify multiple opportunities for drug repurposing: Primary screen for OHS-50 cells (AID 1347103). Further: nearly all actives have a fitted effect of over 40% in size. The method in brief: as §1

Records with an inconclusive call do not appear. Calls of active or inactive are those of the source. The call rests on the fitted dose curve; in most records, active means well fitted curve in the direction sought with a large enough effect; inconclusive means small, poorly fitted or top-dose-only effect, or another doubt; inactive means no such curve, though single readings can be large; an effect the other way counts as inactive or inconclusive.

`C[C@]12CCC(=O)C=C1CC[C@@H]1[C@@H]2CC[C@]2(C)C(=O)CC[C@@H]12`: the Potency entry in test [1], in test [2], in test [3], in test [4], in test [5] and in test [6] was “inactive” throughout. Further, in [7], the Potency entry was “inactive”. Besides, the compound was called inactive in test [8] and in test [9].

For the compound `O=c1[nH]oc2c1CCNC2`, the Potency entry in test [1], in test [2], in test [3], in test [4], in test [5] and in test [10] was “inactive” in each case. In addition, the Potency result in test [6] and in test [7] was “inactive” throughout. For the same compound, the result in [8] and in test [9] was inactive.

Regarding `CN(C)CCc1c[nH]c2cccc(OP(=O)(O)O)c12`, the Potency entry in [1], in [2], in test [3], in test [4], in test [5] and in [10] was “inactive” in each case. For the same compound, the Potency result in [6] and in test [7] was “inactive” in each case. In addition, the compound was called inactive in test [8] and in [9].

With `C[C@H]1[C@@H]2Cc3ccc(O)cc3[C@@]1(C)CCN2C`, the Potency result in [1], in test [2], in [3], in [4], in [5] and in test [6] was “inactive” throughout. Also, in [7], the Potency entry is “inactive”. Also, the compound was classed as inactive in [8] and in test [9].

On to `CN1C(=O)COc2c(C(=O)NC3CN4CCC3CC4)cc(Cl)cc21` (stereo not given), for which the Potency result in test [1], in [2], in test [3], in [4], in test [10] and in test [6] was “inactive” in each case. For the same compound, in [7], the Potency entry was “inactive”. Further, the compound was classed as inactive in test [8] and in [9].

In the case of `CCCOC(=O)c1cncn1C(C)c1ccccc1` (stereo not given), the Potency entry in [1], in [2], in test [3], in [4], in test [5] and in test [10] was “inactive” in each case. Moreover, the Potency result in test [6] and in [7] was “inactive” in each case. Besides, the compound was classed as inactive in test [8] and in [9].

As to `CCC(C)(C)c1ccc(O)cc1`, the Potency entry in test [1], in test [2], in [3], in [4], in test [5] and in test [6] was “inactive” throughout. In test [7], the Potency entry is “inactive”. Moreover, the result in test [8] and in test [9] was inactive.

Take `Clc1ccccc1N1CCNCC1`: the Potency result in [1], in test [2], in [3], in test [4], in test [10] and in test [6] was “inactive” each time. The Potency result in test [7] was “inactive”. Moreover, the compound was called inactive in test [8] and in [9].

With `CN1C(=O)CCS(=O)(=O)C1c1ccc(Cl)cc1` (stereo not given), the Potency entry in test [1], in [2], in [3], in [4], in test [10] and in [6] was “inactive” throughout. Further, in test [7], the Potency entry is “inactive”. The result in [8] and in test [9] was inactive.

In the case of `c1ccc2c(c1)sc1ccccc12`, the Potency result in test [1], in test [2], in test [3], in test [4], in test [5] and in [10] was “inactive” throughout. In addition, the Potency entry in [6] and in test [7] was “inactive” each time. In addition, the outcome in test [8] and in test [9] was inactive.

In the case of `C#C[C@]1(O)CC[C@H]2[C@@H]3CCC4=CC(=O)CC[C@]4(C)[C@H]3CC[C@@]21C`, the Potency result in test [1], in test [2], in [3], in [4], in test [5] and in test [10] was “inactive” throughout. In addition, the Potency entry in test [6] and in [7] was “inactive” each time. Also, the call in [8] and in test [9] was inactive.

For the compound `CC(=O)OCC1=C(C(=O)O)N2C(=O)[C@@H](N)[C@H]2SC1`, the Potency result in [1], in [2], in [3], in [4], in test [5] and in test [10] was “inactive” in each case. Further, the Potency entry in [6] and in [7] was “inactive” in each case. Further, the compound was called inactive in test [8] and in test [9].

Regarding `CC(=O)NC1CCSC1=O` (stereo not given), the Potency result in [1], in test [2], in test [3], in test [4], in [5] and in test [10] was “inactive” in each case. The Potency entry in test [6] and in [7] was “inactive” throughout. Moreover, the compound was classed as inactive in test [8] and in test [9].

On to `COc1c2c(cc3c1OCO3)CCN(C)C2`, for which the Potency result in test [1], in test [2], in [3], in [4], in [5] and in test [6] was “inactive” throughout. For the same compound, the Potency entry in test [7] was “inactive”. In addition, the compound was classed as inactive in test [9].

On to `CCC(CC)(CNC(=O)CCCO)c1cccc(OC)c1`, for which the Potency entry in test [1], in [2], in test [3], in [4], in [5] and in test [10] was “inactive” in each case. The Potency result in test [6] and in [7] was “inactive” throughout. In addition, the result in test [8] and in test [9] was inactive.

For the compound `CCOC(=O)CC(SP(=S)(OC)OC)C(=O)OCC` (stereo not given), the Potency entry in test [1], in test [2], in test [3], in test [4], in [5] and in test [10] was “inactive” each time. Also, the Potency entry in test [6] and in test [7] was “inactive” in each case. For the same compound, the result in test [8] and in test [9] was inactive.

Consider `COc1ccc2c3c1O[C@H]1[C@H](O)CC[C@H]4[C@@H](C2)N(C)CC[C@@]341`, for which the Potency entry in [2], in test [3], in [4], in [5], in test [10] and in test [6] was “inactive” each time. Besides, the Potency result in [7] is “inactive”. The compound was classed as inactive in [8] and in [9].

`C[C@@H](N)[C@@H](O)c1ccccc1`: the Potency result in test [2], in test [3], in [4], in [5], in test [10] and in test [6] was “inactive” in each case. The Potency result in test [7] is “inactive”. Also, the compound was called inactive in [8] and in test [9].

On to `CC(C)(C)NCC(O)c1cc(Cl)c(N)c(C(F)(F)F)c1` (stereo not given), for which the Potency entry in test [2], in test [3], in test [4], in test [5], in test [10] and in test [6] was “inactive” throughout. The Potency result in test [7] is “inactive”. The call in [8] and in test [9] was inactive.

Turning to `C[C@H](N)C(=O)c1ccccc1`, the Potency result in test [2], in [3], in test [4], in test [5], in test [10] and in test [6] was “inactive” in each case. In addition, the Potency entry in [7] is “inactive”. Besides, the result in test [8] and in [9] was inactive.

For the compound `C[C@](O)(CS(=O)(=O)c1ccc(F)cc1)C(=O)Nc1ccc(C#N)c(C(F)(F)F)c1`, the Potency was 2.41 µM (active) in test [1]; 2.96 µM (active) in test [2]; 2.96 µM (active) in test [3]; 5.9 µM (active) in test [6]; 1.18 µM (active) in test [7]. In addition, in [10], the Potency entry was “inactive”.

Take `CCN[C@@H](C)Cc1ccccc1`: the Potency entry in [2], in [3], in test [4], in test [5], in test [10] and in [6] was “inactive” each time. In addition, the Potency result in test [7] is “inactive”. Besides, the result in test [8] and in test [9] was inactive.

Take `CN1CC[C@]23c4c5ccc(O)c4O[C@H]2[C@@H](O)CC[C@H]3[C@H]1C5`: the Potency entry in test [1], in test [2], in test [3], in test [10], in [6] and in [7] was “inactive” in each case. Further, the compound was classed as inactive in [8] and in test [9].

As for `NC1=NC(=O)C(c2ccccc2)O1` (stereo not given), the Potency result in test [1], in [2], in test [3], in [5], in test [10] and in [6] was “inactive” in each case. For the same compound, the Potency entry in test [7] is “inactive”. Further, the compound was classed as inactive in test [8] and in test [9].
